Assay results published in PubChem BioAssay.
The source made the active and inactive calls. How the calls were made is not given here.

biological target: Pantothenate synthetase (Mycobacterium tuberculosis (strain ATCC 25618 / H37Rv)) (UniProt P9WIL5); experiment: Coupled enzyme confirmation of inhibitors against recombinant Mtb PanC (AID 375); conditions: coupled enzyme assay; at 10 µM, hits give high values;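 further: 0% = full reaction with vehicle and 100% = no enzyme background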
Sequence (P9WIL5 whole entry, looked up): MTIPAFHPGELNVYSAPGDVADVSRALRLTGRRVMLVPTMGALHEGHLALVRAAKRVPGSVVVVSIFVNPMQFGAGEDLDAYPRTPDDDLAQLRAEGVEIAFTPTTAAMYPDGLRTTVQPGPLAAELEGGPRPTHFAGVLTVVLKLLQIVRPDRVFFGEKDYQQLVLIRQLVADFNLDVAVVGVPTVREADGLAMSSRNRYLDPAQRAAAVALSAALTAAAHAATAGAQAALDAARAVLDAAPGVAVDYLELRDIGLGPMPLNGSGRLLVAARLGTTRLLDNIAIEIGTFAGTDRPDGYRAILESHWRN

| Structure (SMILES) | inhibition |
| --- | --- |
| COCCOC(=O)C1=C(C)NC(C)=C(C(=O)OC(C)C)C1c1cccc([N+](=O)[O-])c1 (configuration not stated) | 0% (inactive) |
| O=C(Nc1ccncc1)C1CCCN(S(=O)(=O)c2cccc3cccnc23)C1 (configuration not stated) | 0% (inactive) |
| COc1ccc(OC)c(S(=O)(=O)NCCO)c1 | 1% (inactive) |
| Nc1nc(NC(=O)c2cccs2)nn1-c1ccccc1 | 1% (inactive) |
| CCCN1CCN(C(=O)Cn2c(=O)oc3cc(S(=O)(=O)NCc4ccccc4)ccc32)CC1 | 3% (inactive) |
| Cc1ccc(-n2ncc3c(=O)n(CC(=O)NCc4ccco4)cnc32)cc1 | 0% (inactive) |
| Cn1cccc1-c1nc2ccc(NC(=O)c3ccco3)cc2[nH]1 | 6% (inactive) |
| Nc1nc2c(ncn2COCCO)c(=O)[nH]1 | 0% (inactive) |
| CCOC(=O)c1c(C)oc2ccc(O)c(CN3CCCCC3)c12 | 12% (inactive) |
| Cc1c(NC(=O)c2ccc(=O)oc2)c(=O)n(-c2ccccc2)n1C | 6% (inactive) |
| O=C(CSc1nc2ccccc2c(=O)n1Cc1ccco1)NCc1ccccc1 | 2% (inactive) |
| Nc1nc(Cl)nc2c1ncn2[C@H]1C[C@H](O)[C@@H](CO)O1 | 0% (inactive) |
| C=CCn1cnc2c(c1=O)c1nc3ccccc3nc1n2-c1ccc(C)cc1 | 0% (inactive) |
| O/N=C/c1ccc(OCC(O)COc2ccc(/C=N/O)cc2)cc1 | 0% (inactive) |
| O=S(=O)(NCc1cn2ccccc2n1)c1cc(F)ccc1F | 2% (inactive) |
| CCOc1ccc(C(c2nnnn2Cc2ccccc2)N2CCN(C(=O)c3ccco3)CC2)cc1 (configuration not stated) | 2% (inactive) |
| O=C(c1cccc(C(=O)N2CCN(c3ccc(F)cc3)CC2)c1)N1CCN(c2ccc(F)cc2)CC1 | 10% (inactive) |
